Compound activity as filed in PubChem BioAssay.
TDP1 cell CPT: qHTS for Inhibitors of human tyrosyl-DNA phosphodiesterase 1 (TDP1): qHTS in cells in presence of CPT. chicken DT40 Tdp1-/-;hTDP1 cells + 20 nM CPT, ATP luminescence, 48 h. Potency, µM (top dose mostly 46.2 µM), without a hit: at the top dose activity change, negative = growth inhibition, usual class: inhibitors. actives 12% (n = 420,000). AID 686979, 2013; also: nearly all actives have a fitted effect of over 55% in size
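Chicken DT40 Tdp1-/- cells complemented with human TDP1, 400 cells/well, exposed to compounds plus 20 nM camptothecin for at least 48 h at 37 C; viability read as ATP content by CellTiter-Glo luminescence.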
KB-3-1 cytotox: qHTS assay for MDR1-selective chemotherapeutics: Primary screen using the parental adenocarcinoma cell KB-3-1 | KB-3-1 viability, CellTiter-Glo ATP luminescence, 72 h | Potency, µM (highest dose often 46.1 µM), usual class: cytotoxic | actives 1.4% (n = 400,000) | AID 1347075, 2019; also: nearly all actives have a fitted effect of over 60% in size
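Viability of parental KB-3-1 cells, measured by CellTiter-Glo luminescence, followed a 72 h incubation at 37 °C with pinned compounds in phenol-red-free DMEM containing 10% FBS.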
HT1080 IDH1KD tx: qHTS for induction of synthetic lethality in tumor cells producing 2HG: qHTS for the HT-1080-IDH1KD cell line; HT-1080 IDH1 knockdown viability, ATP luminescence, 48 h; Potency, µM (highest dose often 46.1 µM), inactives show at the highest dose activity, negative = toxicity, most hits filed as cytotoxic; actives 2% (n = 360,000);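 also: 0% = DMSO wells and -100% = cell-free medium wells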
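IDH1KD HT-1080 cells, 750/well, RPMI + 5% FBS; compound pinned after 2 h settling; 48 h, 37 °C; CellTiter-Glo luminescence; % activity normalised to DMSO and no-cell wells; curves fitted, classed by r2 and efficacy.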
KB-V1 cytotox: qHTS assay for MDR1-selective chemotherapeutics: Primary screen using the drug-selected MDR subline cells KB-V1; KB-V1 MDR cells viability, CellTiter-Glo, 72 h; Potency, µM (titrated, usually from 46.1 µM), actives largely listed as cytotoxic; actives 3.4% (n = 400,000); also: nearly all actives have a fitted effect of over 60% in size
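Compound-treated KB-V1 multidrug-resistant cells, 72 h, 37 degrees C; viability by CellTiter-Glo. Fitted qHTS curves give the values.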
TDP1 cell noCPT: qHTS for Inhibitors of human tyrosyl-DNA phosphodiesterase 1 (TDP1): qHTS in cells in absence of CPT; DT40 Tdp1-/- hTDP1 cells, no CPT, ATP luminescence, 48 h; Potency, µM (doses to about 46.2 µM), without a hit: at the top dose activity change, negative = growth inhibition, usual class: inhibitors; actives 15% (n = 420,000); AID 686978, 2013; also: nearly all actives have a fitted effect of over 55% in size
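Camptothecin absent (DMSO only). Human TDP1-complemented DT40 knockout cells, 400 cells/well, 37 °C for minimum 48 hr; ATP measured via CellTiter-Glo, 30 min dark incubation, luminescence.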
HT1080NT lethal: qHTS for induction of synthetic lethality in tumor cells producing 2HG: qHTS for the HT-1080-NT fibrosarcoma cell line | Potency, µM (top dose mostly 46.1 µM), inactives show at the top dose activity, negative = less viability, usual class: cytotoxic | AID 686970, 2013 | HT-1080-NT fibrosarcoma viability, CellTiter-Glo ATP luminescence, 48 h | actives 1.6% (n = 360,000);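 also: NT is the 2HG producing partner of a matched IDH1 knockdown line; 0% = DMSO-treated cells and -100% = media-only wells without cells; nearly all actives have a fitted effect of over 55% in size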
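A 48-hour cytotoxicity screen used HT-1080-NT cells plated 2 hours before compound delivery. ATP-based CellTiter-Glo luminescence measured viability, normalized to DMSO and no-cell controls.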
* hit, by the source's call; [ ] = another dose, or the depositor's remark. The list is not random: actives were taken first. Their share in the collection is about 19%. Calls follow the shape of the dose curve; as a rule, active = well fitted curve in the direction sought with a large enough effect; inconclusive = small, poorly fitted or top-dose-only effect, or another doubt; inactive = no such curve, though single readings can be large; an effect the other way counts as inactive or inconclusive. Unless noted, % is scaled to controls: 0 for no effect and ±100 for the full control effect; potency is read from the fitted curve at half-maximal effect.

Screening COC(=O)c1[nH]c2ccc(C)cc2c1NC(=O)CN1CCc2cc(OC)c(OC)cc2C1 returned TDP1 cell CPT 16µM*, KB-3-1 cytotox inactive, HT1080 IDH1KD tx -11%, KB-V1 cytotox inactive, TDP1 cell noCPT 23µM* and HT1080NT lethal -10%.
Screening COc1cccc(C(=O)CC(=O)C(=O)Nc2cccc([N+](=O)[O-])c2C)c1 returned TDP1 cell CPT 15µM*, KB-3-1 cytotox inactive, HT1080 IDH1KD tx -29%, KB-V1 cytotox inactive, TDP1 cell noCPT 12µM* and HT1080NT lethal inconclusive.
`CCOC(=O)/C=C/S(=O)(=O)c1ccc(NC(C)=O)cc1` gave TDP1 cell CPT 1.3µM*, KB-3-1 cytotox 15µM*, HT1080 IDH1KD tx inconclusive, KB-V1 cytotox inactive, TDP1 cell noCPT 2.1µM* and HT1080NT lethal inconclusive.
CN(C)CCN(C(=O)c1ccc(Br)s1)c1nc2cc3c(cc2s1)OCCO3 was read as TDP1 cell CPT 7%, KB-3-1 cytotox inactive, HT1080 IDH1KD tx -1%, KB-V1 cytotox inactive, TDP1 cell noCPT -17% and HT1080NT lethal -2%.
`O=C(Cc1cnn(-c2ccccc2)c1)c1ccc(O)c(O)c1O` gave TDP1 cell CPT 21µM*, KB-3-1 cytotox inconclusive, HT1080 IDH1KD tx -3%, KB-V1 cytotox inactive, TDP1 cell noCPT inconclusive and HT1080NT lethal -13%.
O=c1[nH]c2cc([N+](=O)[O-])ccc2c2ccccc12 was read as TDP1 cell CPT -17%, KB-3-1 cytotox inactive, HT1080 IDH1KD tx inconclusive, KB-V1 cytotox inconclusive, TDP1 cell noCPT -21% and HT1080NT lethal -14%.
`COc1ccc(-c2ccc3c(c2)c(C#Cc2ccsc2)c(-c2cc(OC)cc(OC)c2)n3C)cc1` gave TDP1 cell CPT 0%, KB-3-1 cytotox inactive, HT1080 IDH1KD tx -1%, KB-V1 cytotox inconclusive, TDP1 cell noCPT inconclusive and HT1080NT lethal -6%.
COc1ccc(C(=O)NCC(c2ccc(N(C)C)cc2)N2CCc3ccccc32)cc1 (stereo not given) was read as TDP1 cell CPT 7.3µM*, KB-3-1 cytotox inactive, KB-V1 cytotox inactive and TDP1 cell noCPT 8.2µM*.
Screening COc1cc(C(=O)NC(c2ccccc2)c2ccccc2)cc(OC)c1C returned TDP1 cell CPT -22%, KB-3-1 cytotox inactive, HT1080 IDH1KD tx -2%, KB-V1 cytotox inactive, TDP1 cell noCPT inconclusive and HT1080NT lethal -6%.
`O=C(N/N=C\c1cccc(OC(=O)c2ccco2)c1)c1ccc2c(c1)OCO2` gave TDP1 cell CPT inconclusive, KB-3-1 cytotox inactive, HT1080 IDH1KD tx -16%, KB-V1 cytotox inactive, TDP1 cell noCPT inconclusive and HT1080NT lethal -9%.
For COc1ccc(-n2cnnc2SCC(=O)Nc2cccc(S(=O)(=O)N3CCCCC3)c2)cc1 the results were TDP1 cell CPT 10%, KB-3-1 cytotox inactive, HT1080 IDH1KD tx 1%, KB-V1 cytotox 15µM*, TDP1 cell noCPT inconclusive and HT1080NT lethal 3%.
`Cc1ccc(C(=O)N(Cc2cc3cccc(C)c3nc2N2CCC(O)CC2)C2CC2)cc1` gave TDP1 cell CPT -1%[9.04 µM] and TDP1 cell noCPT 13µM*.
`COc1ccc(C(=O)c2cn(Cc3ccccc3)c3ccccc3c2=O)cc1OC` gave TDP1 cell CPT 21µM*, KB-3-1 cytotox inactive, KB-V1 cytotox inactive and TDP1 cell noCPT inconclusive.
Screening N#Cc1cnc(NOCc2ccc(Cl)cc2)nc1 returned TDP1 cell CPT -21%, KB-3-1 cytotox inactive, HT1080 IDH1KD tx -7%, KB-V1 cytotox inactive, TDP1 cell noCPT -4% and HT1080NT lethal 14%.
Cc1c(C(=O)O)c(O)cc2c1C(=O)c1c(O)c([C@H]3O[C@H](CO)[C@@H](O)[C@H](O)[C@H]3O)c(O)c(O)c1C2=O was read as TDP1 cell CPT 8.9µM*, KB-3-1 cytotox inactive, KB-V1 cytotox inactive and TDP1 cell noCPT inconclusive.
CCOC(=O)c1cnc2ccc(OC)cc2c1NCCN1CCOCC1 was read as TDP1 cell CPT -29%, KB-3-1 cytotox inactive, HT1080 IDH1KD tx 2%, KB-V1 cytotox inactive, TDP1 cell noCPT inconclusive and HT1080NT lethal 0%.
Screening O=[N+]([O-])c1cc(-c2nc(-c3ccccc3)no2)ccc1N1CCCCC1 returned TDP1 cell CPT -17%, KB-3-1 cytotox inactive, KB-V1 cytotox inactive and TDP1 cell noCPT inconclusive.
Cc1ccc(Cn2c(=O)n(-c3cc(C)cc(C)c3)c(=O)c3oc4ccccc4c32)cc1 was read as TDP1 cell CPT inconclusive and TDP1 cell noCPT 23µM*.
Cc1ccc(CNC(=O)CCC2CCCN(C(=O)c3ccc4c(c3)OCO4)C2)o1 (stereo not given) was read as TDP1 cell CPT -23%, KB-3-1 cytotox inactive, HT1080 IDH1KD tx -2%, KB-V1 cytotox inactive, TDP1 cell noCPT inconclusive and HT1080NT lethal 5%.
Screening COC(=O)c1ccc(NC2(C#N)C(=O)Nc3ccccc32)cc1 (stereo not given) returned TDP1 cell CPT inconclusive, KB-3-1 cytotox inactive, HT1080 IDH1KD tx -9%, KB-V1 cytotox inactive, TDP1 cell noCPT 23µM* and HT1080NT lethal -22%.
`N#Cc1ccc(C(=O)N2CCC3CC2c2cc(-c4ccc(F)cc4)ccc23)cc1` (stereo not given) gave TDP1 cell CPT inconclusive, KB-3-1 cytotox inactive, HT1080 IDH1KD tx -14%, KB-V1 cytotox inactive, TDP1 cell noCPT inconclusive and HT1080NT lethal -16%.
For O=c1cc(CSc2ccc(Cl)cc2)nc(-c2ccccn2)[nH]1 the results were TDP1 cell CPT 4.1µM*, KB-3-1 cytotox 13µM*, HT1080 IDH1KD tx -29%, KB-V1 cytotox inactive, TDP1 cell noCPT 4.1µM* and HT1080NT lethal -17%.
`CCOc1ccc(CNC(=S)N/N=C\c2ccc([N+](=O)[O-])cc2)cc1` gave TDP1 cell CPT 16µM*, KB-3-1 cytotox inactive, HT1080 IDH1KD tx -3%, KB-V1 cytotox inactive, TDP1 cell noCPT 8.2µM* and HT1080NT lethal -1%.
